Pf growth 48h: inhibits P. falciparum growth in the first generation, 48 h; AID 504832; hit rate 5.9% among 310,000; Potency, µM (titrated, usually from 28.7 µM), for the others: top-dose activity change, negative = inhibition, hits mostly inhibitors; P. falciparum luciferase growth in erythrocytes, 48 h; further: on the % scale 0 is the no-effect control and ±100 the full control effect
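First compound was added to culture medium, then infected red cells at 0.1% parasitemia and 2% hematocrit (final). After incubation at 37 C under 5% CO2, luciferase detection reagent was dispensed and light output recorded.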
Pf growth 96h: P. falciparum growth inhibition at 96 hour, primary screen for plastid delayed-death inhibitors; P. falciparum luciferase reporter growth, 96 h; Potency, µM (highest dose often 28.7 µM), for inactives: top-dose activity change, negative = inhibition, actives largely listed as inhibitors; hit rate 6.9% among 320,000; AID 504834; further: on the % scale 0 is the no-effect control and ±100 the full control effect
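96 h incubation, 37 C, 5% CO2, of luciferase-reporter P. falciparum-infected RBCs (2% hematocrit, 0.05% parasitemia final) with test compounds; endpoint luminescence.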
Vaccinia Venus: inhibitors of vaccinia virus (Venus reporter); Vaccinia virus Venus reporter expression, fluorescence; Potency, µM (doses to about 36.5 µM), without a hit: top-dose activity change, negative = inhibition, hits mostly inhibitors; hit rate 0.46% among 330,000; AID 720580; calls by dose curve; tested in A549 cells; further: on the % scale 0 is the no-effect control and ±100 the full control effect; nearly all actives have a fitted effect of over 30% in size
HCV inh: inhibitors of hepatitis C virus infection. Huh7.5.1 HCVcc-Cre infection, luciferase reporter, 44 h. hit rate 3.4% among 340,000. AID 651820. Potency, µM (titrated, usually from 41.8 µM), inactives show at the top dose activity change, negative = inhibition, most hits filed as inhibitors; further: on the % scale 0 is the no-effect control and ±100 the full control effect
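Infectious HCVcc-Cre (~0.5 moi) was added to cells just after compound, with cells seeded 4 h earlier at 1,000 per well. Luciferase activity after 44 h culture reported infection; substrate was incubated 15 min at room temperature before reading.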
NS1 function inh: inhibitors of influenza NS1 protein function | hit rate 0.4% among 270,000 | Potency, µM (highest dose often 46.1 µM), without a hit: at the top dose activity, positive = more growth | AID 2326; calls by dose curve; further: actives are rising curves; nearly all actives have a fitted effect of over 50% in size
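In this qHTS, NS1 from influenza A is expressed in budding yeast, where it slows growth. Cells are switched from glucose to 2% galactose medium (pH 6.0, -URA), treated with compound, and growth recovery is read at OD600.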
Vaccinia mCherry: inhibitors of vaccinia virus infection (mCherry reporter signal); Vaccinia virus mCherry reporter infection, fluorescence; Potency, µM (series often up to 36.5 µM), for the others: top-dose activity change, negative = inhibition, actives largely listed as inhibitors; hit rate 0.63% among 310,000; calls by dose curve; tested in A549 cells; further: on the % scale 0 is the no-effect control and ±100 the full control effect; nearly all actives have a fitted effect of over 35% in size
Starred values were filed as active, the others as inactive; i = inactive; ? = inconclusive; / = no result shown; [ ] = remark or other dose. Only some compounds are listed: those with a hit (about 11% of all), similar ones and a draw of the others. Unless noted, the call rests on the fitted dose curve; in most records, active means well fitted inhibition curve with a large enough effect; inconclusive means small, poorly fitted or top-dose-only effect, or another doubt; inactive means no such curve, though single readings can be large or run the other way. Potency means the concentration at half of the fitted maximal effect.

SMILES	Pf growth 48h	Pf growth 96h	Vaccinia Venus	HCV inh	NS1 function inh	Vaccinia mCherry
Cc1nn(Cc2ccc(Cl)c(Cl)c2)c(C)c1NC(=O)c1cc(-c2ccc3c(c2)OCO3)on1	-16.0%	65.4%	/	?	-43.2%	/
CCC(O)(c1ccc(OC)cc1)C(CN1CCOCC1)c1ccccc1 (configuration not stated)	?	?	/	9.7%	/	/
CN1CCN(C(=O)c2ccc(-n3cccn3)nc2)CC1	i	68.6%	3.2%	13.5%	/	-6.3%
COCCCNC(c1ccccc1)c1ccncc1 (configuration not stated)	-2.2%	2.62µM*	-4.9%	6.2%	0.6%	-16.0%
Cc1cccc(OCC(=O)Nc2ccccc2N2CCN(C)CC2)c1	4.5%	7.9%	-13.5%	-8.7%	3.8%	-12.9%
COc1cccc(CN2CCNC(=O)C2CC(=O)NCc2cc(C(C)C)no2)c1 (configuration not stated)	-7.6%	32.6%	-23.8%	5.4%	0.5%	?
O=C(CC(NC(=O)OCc1ccccc1)c1nn[nH]n1)OCc1ccccc1 (configuration not stated)	/	/	-0.9%	/	/	i
Cc1onc(-c2ccccc2Cl)c1C(=O)NC(=S)Nc1ccc(C(C)C)cc1	5.22µM*	13.1µM*	/	?	14.5%	/
CCCCOc1ccc(/C=c2\sc3ncnn3c2=O)cc1	12.0%	1.47µM*	4.8%	-2.6%	3.3%	-0.3%
CCC(=O)N(Cc1c(C)nn(-c2ccccc2)c1Cl)c1ccc(Cl)cc1	10.4µM*	3.2%	0.0%	?	-26.9%	-7.2%
O=C(Cc1c(F)c(F)c(F)c(F)c1F)OC12CC3CC(C1)C(=O)C(C3)C2	/	-3.3%	?	-0.3%	5.3%	-23.7%
COC(=O)C1=C(c2ccc(F)cc2F)C[C@@H]2CC[C@H]1N2C(=O)N1CCC(O)(c2ccc(Cl)cc2)CC1	9.28µM*	?	?	?	/	i
O=C(Nc1cccc(C(=O)N2CCCCC2)c1)c1ccc(Cl)cc1	-2.5%	2.08µM*	/	?	-0.9%	/
Cc1ccc(NC(=O)CN2C(=O)NC3(CCCc4ccccc43)C2=O)c(C)c1 (configuration not stated)	-4.1%	-23.6%	?	-4.3%	/	-5.2%
COCCCNC(=O)c1c(NC(=O)c2ccccc2Cl)n(Cc2ccccc2)c2nc3ccccc3nc12	?	?	/	13.1%	16.0%	/
COc1cc(Nc2c3c(nc4ccccc24)CCC3)cc(OC)c1OC	11.7µM*	4.7%	?	?	8.0%	?
Cc1nn(Cc2cccc(C(=O)NC3CCCCC3)c2)c(C)c1Cl	0.8%	-10.1%	?	?	-38.9%	/
CCOC(=O)Cc1cnc(NC(=O)Cn2nnc(-c3ccc(OCC)cc3)n2)s1	0.0%	6.57µM*	-13.4%	-18.0%	-8.9%	i
O=C(NC(=S)Nc1ccccc1N1CCOCC1)c1cccc([N+](=O)[O-])c1	?	?	/	?	9.8%	/
Cc1ccc(C(=O)N(CCC2=CCCCC2)c2c(N)n(Cc3ccccc3)c(=O)[nH]c2=O)o1	?	8.6%	-11.2%	-37.1%	/	i
COc1ccc(C(=O)C(CN2CCOCC2)c2ccccc2)cc1 (configuration not stated)	/	?	10µM*	?	-201.0%	10µM*
O=C(COC(=O)CC1CC2CCC1C2)Nc1ccc(Cl)c(S(=O)(=O)N2CCOCC2)c1 (configuration not stated)	?	-18.2%	/	-19.0%	/	/
Cc1cc(C)cc(N2C(=O)CSC23C(=O)N(CC(N)=O)c2ccccc23)c1 (configuration not stated)	/	/	-0.4%	/	/	-1.6%
Cc1ccc(C2(CCNCc3ccc(N(C)C)cc3)CCOC(C(C)C)C2)cc1 (configuration not stated)	?	-12.9%	-20.6%	?	-4.1%	-7.1%
Cc1ccc(NC(=O)CNC(=O)c2ccc(OC(F)F)cc2)cc1S(=O)(=O)N1CCCCCC1	/	/	/	15.8µM*	/	/
SMILES	Pf growth 48h	Pf growth 96h	Vaccinia Venus	HCV inh	NS1 function inh	Vaccinia mCherry
COc1ccc(-c2csc3ncnc(N4CCN(c5ccccc5O)CC4)c23)cc1	19.2%	-15.5%	-25.4%	?	-26.0%	-26.9%
CCOC(=O)C1=C(C)N=c2s/c(=C/c3cccc([N+](=O)[O-])c3O)c(=O)n2C1c1cc(OC)c(OC)c(OC)c1 (configuration not stated)	1.04µM*	?	44.2%	-3.3%	1.8%	-16.5%
COc1ccc(COc2cc(-c3cccc(OC)c3)nc3ccc(NC(C)=O)cc23)cc1	17.9%	27.7%	-27.8%	?	2.2%	-17.4%
Cc1ccc(O)c(CNn2cnnc2)c1	6.5%	?	-5.5%	14.8%	8.6%	i
COc1ccccc1N1CCN(C(=O)c2ccccc2NC(=O)C2CCCCC2C(=O)O)CC1 (configuration not stated)	15.4%	7.38µM*	-12.9%	-1.0%	24.4%	i
COc1ccc(/C=N/Nc2nc(C)c([N+](=O)[O-])c(N(C)c3ccccc3)n2)cc1OC	21.1%	-29.0%	-9.9%	1.3%	15.6%	i
Nc1c2c(nc3ccccc13)CCCC2O (configuration not stated)	-5.5%	10.7µM*	-13.8%	-4.9%	0.7%	-12.2%
CNC(=O)c1ccc(NC(=O)Cc2ccc(S(=O)(=O)N3CCOCC3)s2)cc1	-32.3%	14.7µM*	0.5%	9.3%	/	-6.5%
Cc1ccc(NCC(=O)Nc2cccc(F)c2)cc1S(=O)(=O)N1CCCCCC1	0.262µM*	0.208µM*	-13.5%	?	-1.3%	-18.4%
CCOc1cccc(/C=N/NC(=O)c2cc(C3CC3)[nH]n2)c1O	2.4%	?	/	11.2µM*	-25.8%	/
CCOC(=O)C1(Cc2cccc(OC)c2)CCN(Cc2cccc(OC)c2O)CC1	?	13.1µM*	-10.5%	?	-5.7%	-21.5%
Clc1ccccc1CN(Cc1ccccc1)c1ncnc2nc[nH]c12	-9.9%	/	-25.1%	-4.5%	-3.7%	?
CC(=O)c1ccc(NC(=O)C2CCCN2S(=O)(=O)c2ccc(C)cc2)cc1 (configuration not stated)	-6.3%	10.5%	/	-4.7%	-9.9%	/
CC(C)[C@H](NC(=O)N1CCn2c1nc1ccccc12)C(=O)N[C@@H](Cc1ccccc1)C(=O)O	-24.0%	-10.5%	-17.5%	18.4%	-6.4%	-13.6%
O=C(Nc1ccc(N2CCCCC2)c(S(=O)(=O)Nc2ccccc2Cl)c1)c1cccnc1	/	/	-7.3%	12.6µM*	/	-1.1%
Cc1cccc(OCC(=O)Nc2cc(S(=O)(=O)N3CCOCC3)ccc2N2CCCC2)c1C	4.15µM*	7.38µM*	-20.1%	?	/	-24.3%
CC1=NN(c2ccc(F)cc2)C(=O)C1C(c1cccc(O)c1)c1c(C)[nH]n(-c2ccc(F)cc2)c1=O (configuration not stated)	-7.6%	70.3%	-15.8%	5.7%	18.8%	i
CCCC(=O)NC(Nc1cc(C(F)(F)F)ccc1Cl)C(Cl)(Cl)Cl (configuration not stated)	11.7µM*	?	?	?	-17.0%	?
COCCCNC(=O)Cn1cnc2sc(C)c(S(=O)(=O)N3CCN(c4ncccn4)CC3)c2c1=O	-19.3%	63.4%	-14.0%	0.8%	/	-20.5%
O=C(COC(=O)c1ccccc1C(=O)OCC(=O)NCCc1c[nH]c2ccccc12)NCCc1c[nH]c2ccccc12	9.28µM*	11.7µM*	?	?	/	-18.2%

From PubChem
